We go through 16 compounds from PubChem BioAssay AID651784 (National Center for Advancing Translational Sciences (NCATS), 2012).

Each structure is given as a SMILES string. Results filed as inconclusive are left out. Calls of active or inactive are those of the source. The call rests on the fitted dose curve; in most records, active means well fitted inhibition curve with a large enough effect; inconclusive means small, poorly fitted or top-dose-only effect; inactive means no such curve, though single readings can be large or run the other way.
Potency means the concentration at half of the fitted maximal effect.

The experiment is described as follows: Acumen qHTS Assay for Inhibitors of the mTORC1 Signaling Pathway in MEF (Tsc2-/-, p53-/-) Cells: Hit Validation.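 Further: phospho-rpS6 Ser235/236 immunofluorescence normalized to propidium iodide cell count; nearly all actives have a fitted effect of over 65% in size.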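 On activity change, negative = inhibition: cells exposed to compound for 24 hours; plate controls were DMSO for no effect and 7.5 nM rapamycin control for full effect.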 The following applies: Acumen imaging; activity change, negative = inhibition: at 37.3 µM (top of the series).
As to `Cc1nc2scc(C)n2c(=O)c1S(=O)(=O)Nc1ccc(N2CCOCC2)c(Cl)c1`, the Potency is 1470 nM (active).

On to `CCC1=Nc2cc(C(=O)NC3CCC(C)CC3)ccc2Sc2ccc(C)cc21` (stereo unspecified), for which the Potency was 1470 nM (active).

As for `Cc1ccc(C(=O)/C=C/c2cn(CC(O)CN3CCCCCC3)c3ccccc23)cc1` (stereo unspecified), the Potency is 18500 nM (active).

As for `CCCC(=O)OC1=CN(Cc2ccccc2)S(=O)(=O)c2ccccc21`, the activity change, negative = inhibition was -27.1%.

For `CCc1ccc(NC(=O)C2CCCN(S(=O)(=O)c3c(C)noc3/C=C/N(C)C)C2)cc1` (stereo unspecified), the activity change, negative = inhibition is -73.7%.

In the case of `COc1ccc(CNC(=O)Cn2c(SCC(=O)Nc3ccc(C)c(C)c3)nc3ccccc32)cc1`, the activity change, negative = inhibition is -79.6%.

Regarding `CC1CCCN(CCCNC(=O)c2cc3c(Cl)nc4ccccc4c3s2)C1` (stereo unspecified), the activity change, negative = inhibition was -16.9%.

For `Cc1ccc(NC(=O)Nc2cccs2)c(C)c1`, the activity change, negative = inhibition was -40.4%.

Turning to `CCCN1C(=O)C(Cc2nc3ccccc3c(=O)n2CC)c2cc(Br)ccc21` (stereo unspecified), the activity change, negative = inhibition amounted to 4.78%.

As for `CCOC(=O)c1[nH]c2ccccc2c1NC(=O)c1ccccc1OCC`, the Potency was 2930 nM (active).

With `CCOC(=O)c1sc2ccccc2c1S(=O)(=O)Nc1ccc(CC)cc1`, the activity change, negative = inhibition was -9.52%.

As for `CC(C(=O)NCc1cccc(Br)c1)n1ncn2cccc2c1=O` (stereo unspecified), the activity change, negative = inhibition stood at 1.66%.

Take `CC1CCN(S(=O)(=O)c2ccc(C(=O)Nc3sc4c(c3C(N)=O)CC(C)(C)NC4(C)C)cc2)CC1`: the activity change, negative = inhibition was -107%.

On to `CCCCOc1ccc(Cn2c(=O)sc3ccccc32)cc1`, for which the activity change, negative = inhibition was -17%.

In the case of `CCOC(=O)c1ccc(-c2ccc(/C=C(\C#N)c3nc4ccc(C)cc4[nH]3)o2)cc1`, the Potency is 4140 nM (active).

Take `Cc1oc(-c2ccccc2F)nc1Cn1c(SCc2cccc(Cl)c2)nc2ccncc21`: the activity change, negative = inhibition was -12.7%.
